The source of these data is PubChem BioAssay.

Activity calls are given as the source filed them.

Assay [1] concerns Plasmodium falciparum Sir2 (PF13_0152, Sir2A). In words: pfSir2 binders on small-molecule microarrays, primary screen, biochemical, small-molecule microarray, 635 nm fluorescence (AID 1098).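 Also: score merges spot fluorescence intensity with its signal-to-noise ratio.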 To be noted: small-molecule microarray binding, fluorescence 635 nm; higher = more signal.
Assay [2] is described as follows: small-molecule microarray binders of probe aDKK1, primary screen, biochemical, biotinylated probe, 635/667 nm fluorescence (AID 1099).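 Also: score merges 667nm spot fluorescence with signal to noise across triplicate slides.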 The conditions noted are these: higher = more signal.
The nature of assay [3]: small-molecule microarray binders of probe aCHRDL2, primary screen, biochemical, biotinylated probe, 635/667 nm fluorescence (AID 1100). The conditions noted are these: higher = more signal.
Assay [4] can be described thus: splicing luciferase reporter signal modulators, primary screen, spliceosome inhibition project, cell-based, HEK293, splice +/- reporter (AID 1101).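 Also: HEK293 cells carrying a splicing-competent luciferase reporter gene; test concentration not given here.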 The conditions noted are these: luminescence, 24 h, higher = more signal, called active from +8 up or from −8 down. In general terms: A reporter such as luciferase makes a cellular process visible.
Assay [5] concerns the target Fibroblast growth factor 10 (Homo sapiens) (UniProt O15520). In words: FGF10 binders on small-molecule microarrays, primary screen, biochemical, small-molecule microarray, 635 nm fluorescence (AID 1102). To be noted: FGF10 binding, fluorescence 635 nm, higher = more signal.
Assay [6] deals with glycogen synthase kinase-3 (GSK3A per assay name; protocol says GSK3B). Briefly: GSK3 binders on small-molecule microarrays, primary screen, biochemical, small-molecule microarray, 635 nm fluorescence, GSK3A (AID 1103). Also: the record names both GSK3A and GSK3B. The conditions noted are these: small-molecule microarray binding, fluorescence 635 nm; higher = more signal.
For assay [7], the target named is Epidermal growth factor receptor (Homo sapiens) (UniProt P00533). In words: EGFR binders on small-molecule microarrays, primary screen, biochemical, small-molecule microarray, 635 nm fluorescence (AID 1104).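 Also: score merges 667 nm emission intensity with spot signal to noise over triplicate slides.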 The conditions noted are these: EGFR binding, higher = more signal.
Chain of Epidermal growth factor receptor (Homo sapiens) (P00533 whole entry, looked up): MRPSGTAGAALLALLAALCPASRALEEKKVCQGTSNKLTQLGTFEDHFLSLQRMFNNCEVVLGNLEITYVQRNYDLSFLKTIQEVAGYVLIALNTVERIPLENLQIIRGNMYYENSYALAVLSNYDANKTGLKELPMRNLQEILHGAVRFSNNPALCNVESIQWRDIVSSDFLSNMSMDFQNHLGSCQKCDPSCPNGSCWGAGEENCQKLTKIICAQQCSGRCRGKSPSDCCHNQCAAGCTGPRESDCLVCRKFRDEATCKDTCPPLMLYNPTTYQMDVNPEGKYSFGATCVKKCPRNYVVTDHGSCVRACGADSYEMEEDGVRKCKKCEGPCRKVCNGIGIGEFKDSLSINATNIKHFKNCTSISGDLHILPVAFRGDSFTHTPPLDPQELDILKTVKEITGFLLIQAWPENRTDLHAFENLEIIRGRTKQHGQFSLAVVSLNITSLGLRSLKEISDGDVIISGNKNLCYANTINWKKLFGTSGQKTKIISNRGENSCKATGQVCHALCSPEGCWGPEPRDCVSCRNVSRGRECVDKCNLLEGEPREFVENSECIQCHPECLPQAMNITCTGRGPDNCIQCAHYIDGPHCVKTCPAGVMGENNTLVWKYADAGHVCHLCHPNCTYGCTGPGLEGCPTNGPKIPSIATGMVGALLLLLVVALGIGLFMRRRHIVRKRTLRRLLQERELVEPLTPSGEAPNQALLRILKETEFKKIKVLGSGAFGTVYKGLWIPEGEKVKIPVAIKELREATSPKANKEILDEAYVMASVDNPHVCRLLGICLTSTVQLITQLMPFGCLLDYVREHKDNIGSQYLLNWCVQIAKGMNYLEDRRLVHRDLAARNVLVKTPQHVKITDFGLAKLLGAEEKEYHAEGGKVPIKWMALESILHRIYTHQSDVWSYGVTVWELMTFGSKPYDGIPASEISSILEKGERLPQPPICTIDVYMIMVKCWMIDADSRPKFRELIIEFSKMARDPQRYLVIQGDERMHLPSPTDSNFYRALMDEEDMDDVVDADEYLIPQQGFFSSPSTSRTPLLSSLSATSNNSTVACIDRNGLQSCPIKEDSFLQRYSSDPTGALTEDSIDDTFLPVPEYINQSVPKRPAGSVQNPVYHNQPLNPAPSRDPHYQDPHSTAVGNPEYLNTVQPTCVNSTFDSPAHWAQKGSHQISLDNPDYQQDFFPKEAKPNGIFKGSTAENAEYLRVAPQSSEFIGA
For assay [8], the target named is Follistatin-related protein 3 (Homo sapiens) (UniProt O95633). In words: FSTL3 binders on small-molecule microarrays, primary screen, biochemical, small-molecule microarray, 635 nm fluorescence (AID 1105).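 Also: score merges emission near 667 nm and signal to noise per printed spot across three slides.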 The conditions noted are these: FSTL3 binding, higher = more signal.
Chain of Follistatin-related protein 3 (Homo sapiens) (O95633 whole entry, looked up): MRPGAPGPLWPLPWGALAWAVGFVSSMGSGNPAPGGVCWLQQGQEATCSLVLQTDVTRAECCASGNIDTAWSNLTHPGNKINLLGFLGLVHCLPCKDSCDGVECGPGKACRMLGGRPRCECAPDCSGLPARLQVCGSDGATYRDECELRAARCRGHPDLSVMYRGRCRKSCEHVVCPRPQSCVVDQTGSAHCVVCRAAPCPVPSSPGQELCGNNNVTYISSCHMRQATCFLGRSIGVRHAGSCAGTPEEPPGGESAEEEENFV
For assay [9], the target named is Dickkopf-related protein 1 (Homo sapiens) (UniProt O94907). In words: DKK1 binders on small-molecule microarrays, primary screen, biochemical, small-molecule microarray, 635 nm fluorescence scan (AID 1106).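 Also: score merges emission near 667 nm with signal to noise over three replicate slides.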 The conditions noted are these: DKK1 binding, higher = more signal.
Chain of Dickkopf-related protein 1 (Homo sapiens) (O94907 whole entry, looked up): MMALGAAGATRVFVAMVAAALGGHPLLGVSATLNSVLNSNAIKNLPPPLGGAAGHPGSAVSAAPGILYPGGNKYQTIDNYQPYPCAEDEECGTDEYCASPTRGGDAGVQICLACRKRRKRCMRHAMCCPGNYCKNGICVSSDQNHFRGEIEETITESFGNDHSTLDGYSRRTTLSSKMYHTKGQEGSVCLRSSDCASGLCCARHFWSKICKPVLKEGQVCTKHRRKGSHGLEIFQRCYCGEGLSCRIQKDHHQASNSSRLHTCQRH
Assay [10] concerns Inhibin beta A chain (activin A). Briefly: INHBA (activin A) binders on microarrays, primary screen, biochemical, small-molecule microarray, 635 nm fluorescence scan (AID 1107).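 Also: mouse activin A protein probed at 4.33 µg/mL on printed slides; score merges bound-protein fluorescence near 667 nm with spot signal-to-noise.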 To be noted: small-molecule microarray binding, higher = more signal.
The test system of assay [11] is Human papillomavirus type 1a protein E7 (residues 44-93). In words: HPV1a E7 fragment binders on microarrays, primary screen, biochemical, small-molecule microarray, residues 44-93, 635 nm fluorescence (AID 1108).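 Also: E7 fragment applied at 1 µg/mL in TBST for 1 h at 4 C; score combines spot fluorescence with its signal to noise ratio.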 The conditions noted are these: small-molecule microarray binding, fluorescence 635 nm; higher = more signal.
Assay [12] in a line: modulators of HCV replicon luciferase signal, primary screen, HCV replication inhibitor project, Huh7 cells, luciferase reporter (AID 1109).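 Also: huh7 hepatoma cells harbouring a luciferase neomycin HCV replicon reporter; luciferase luminescence as measure of HCV replicon replication; test concentration not given here.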 The conditions noted are these: 48 h, higher = more signal. In general terms: A replicon is a self-replicating genome or part of one, used to study replication in cells.
Assay [13] concerns the target Left-right determination factor 2 (Homo sapiens) (UniProt O00292). Briefly: LEFTY2 binders on small-molecule microarrays, primary screen, biochemical, small-molecule microarray, 635 nm fluorescence scan (AID 1110). To be noted: LEFTY2 binding, higher = more signal.
In assay [14] the target is Calmodulin-1 (Homo sapiens) (UniProt P0DP23). Briefly: CALM1 binders on microarrays, EGTA buffer, profiling panel, biochemical, small-molecule microarray, Cy5-labelled CALM1 (AID 1111).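 Also: labelled calmodulin applied in Tris saline Tween buffer holding calcium plus EGTA and DTT.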 To be noted: Cy5-CALM1 binding fluorescence, higher = more signal.
Assay [15] shares this target. Briefly: calcium-bound CALM1 binders on microarrays, profiling panel, artefact control for SMM control-protein annotation, biochemical, small-molecule microarray, Cy5-labelled CALM1, plus calcium (AID 1112).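 Also: score merges spot fluorescence with signal to noise from triplicate slides.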 The conditions noted are these: Cy5-CALM1 binding fluorescence, higher = more signal.
Assay [16] can be described thus: small-molecule microarray binders of probe aWnt5a, primary screen, biochemical, biotinylated probe, 635/667 nm fluorescence (AID 1113).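 Also: score merges 667 nm fluorescence intensity with signal-to-noise per printed feature.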 To be noted: higher = more signal.
The nature of assay [17]: small-molecule microarray binders of probe aShh, primary screen, biochemical, biotinylated probe, 635/667 nm fluorescence (AID 1114).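 Also: probe is biotin-labelled aShh protein from a stem cell growth factor screen; measures binding of labelled protein to compounds printed on the slide; score merges feature fluorescence at 667 nm with signal-to-noise.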 To be noted: higher = more signal.
A short description of assay [18]: small-molecule microarray binders of probe aNog, primary screen, biochemical, biotinylated probe, 635/667 nm fluorescence (AID 1115).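 Also: probe is biotinylated aNog protein used at 0.15 µg/mL for 1 h at 4 C; z-score combines 667 nm fluorescence of each spot with its signal to noise.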 To be noted: higher = more signal.
For assay [19], the target named is Torsin-1A-interacting protein 1 (Homo sapiens) (UniProt Q5JTV8). Briefly: LAP1 binders from COS7 cell lysate, primary screen, small-molecule microarray, 635/667 nm fluorescence (AID 1116). The conditions noted are these: COS7-hLAP1 lysate binding, 635 nm fluorescence, higher = more signal.
Chain of Torsin-1A-interacting protein 1 (Homo sapiens) (Q5JTV8 whole entry, looked up): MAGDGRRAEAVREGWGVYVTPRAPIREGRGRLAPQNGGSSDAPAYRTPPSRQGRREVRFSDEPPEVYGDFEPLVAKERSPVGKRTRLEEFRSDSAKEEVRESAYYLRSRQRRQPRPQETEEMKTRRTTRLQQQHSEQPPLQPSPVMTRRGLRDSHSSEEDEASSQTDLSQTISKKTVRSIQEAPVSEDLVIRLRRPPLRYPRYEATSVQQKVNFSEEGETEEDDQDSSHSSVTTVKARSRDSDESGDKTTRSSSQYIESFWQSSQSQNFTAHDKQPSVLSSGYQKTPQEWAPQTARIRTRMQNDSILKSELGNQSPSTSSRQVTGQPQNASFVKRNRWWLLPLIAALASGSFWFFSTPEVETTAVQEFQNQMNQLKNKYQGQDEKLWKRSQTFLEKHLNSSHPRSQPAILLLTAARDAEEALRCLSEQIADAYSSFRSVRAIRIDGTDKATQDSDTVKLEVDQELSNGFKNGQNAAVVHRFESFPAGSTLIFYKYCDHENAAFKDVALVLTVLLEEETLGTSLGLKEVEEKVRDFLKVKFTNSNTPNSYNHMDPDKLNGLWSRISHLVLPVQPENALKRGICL
The target of assay [20] is Alpha-bungarotoxin (Bungarus multicinctus) (UniProt P60615). Briefly: alpha-bungarotoxin binders on microarray, profiling panel, artefact control for SMM control protein annotation, biochemical, small-molecule microarray, Alexa647 label, 635/667 nm fluorescence (AID 1117). The conditions noted are these: alpha-BTX-A647 binding fluorescence, higher = more signal.
Chain of Alpha-bungarotoxin (Bungarus multicinctus) (P60615 whole entry, looked up): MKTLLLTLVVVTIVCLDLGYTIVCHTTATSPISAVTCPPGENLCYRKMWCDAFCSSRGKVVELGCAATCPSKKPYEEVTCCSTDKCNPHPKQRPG

Chain of Fibroblast growth factor 10 (Homo sapiens) (O15520 whole entry, looked up): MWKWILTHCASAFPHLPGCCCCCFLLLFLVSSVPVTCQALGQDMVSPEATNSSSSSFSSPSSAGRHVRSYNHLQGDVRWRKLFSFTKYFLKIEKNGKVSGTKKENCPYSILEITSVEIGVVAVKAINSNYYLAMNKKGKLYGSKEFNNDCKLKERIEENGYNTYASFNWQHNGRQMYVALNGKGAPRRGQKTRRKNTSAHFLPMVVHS
Chain of Left-right determination factor 2 (Homo sapiens) (O00292 whole entry, looked up): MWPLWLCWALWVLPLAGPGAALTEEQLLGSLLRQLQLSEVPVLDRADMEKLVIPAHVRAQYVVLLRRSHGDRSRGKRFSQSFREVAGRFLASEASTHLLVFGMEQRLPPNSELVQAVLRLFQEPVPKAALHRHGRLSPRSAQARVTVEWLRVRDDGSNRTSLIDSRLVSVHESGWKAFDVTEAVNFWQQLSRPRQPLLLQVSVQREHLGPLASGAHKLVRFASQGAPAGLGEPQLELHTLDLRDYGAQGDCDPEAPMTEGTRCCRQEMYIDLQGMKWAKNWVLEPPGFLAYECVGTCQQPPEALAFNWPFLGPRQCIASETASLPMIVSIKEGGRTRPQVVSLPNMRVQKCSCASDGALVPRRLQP

`CC(C)N1C(=O)[C@@]2(Cc3ccccc31)c1ccccc1C(=O)N(Cc1ccccc1)[C@H]2c1ccc(CO)cc1`: the composite z-score in [1] was 0.0154; in assay [2] it was -1.02; in assay [3], -1.01; in assay [5] it was 0.368; in [6], 0.241; in assay [7], -0.162. Besides, the composite z-score was 0.245 in [8]; 0.355 in assay [9]; 0.931 in assay [10]; 0.256 in assay [11]; 0.159 in [13]; -0.439 in assay [14]. Besides, the composite z-score in assay [15] is -0.445; in assay [16], -0.124; in assay [17], -0.64; in assay [18] it was -0.218; in assay [19], 0.0896; in assay [20], 0.648. The z-score is 0.144 (inactive) in [4] and -0.656 in assay [12].
On to `COC(=O)c1c2oc(c1C(=O)OC)C(=O)N[C@H](Cc1ccccc1)Cn1cc(nn1)C1(CCCCC1)NC(=O)N[C@H](CO)CC2`, for which the composite z-score in assay [1] is 0.569; in assay [2], -0.177; in [3], -0.279; in assay [5] it was 0.495; in assay [6] it was -0.528; in assay [7] it was -0.857. Moreover, the composite z-score in assay [8] is -0.409; in assay [9], -0.2; in assay [10] it was 0.116; in assay [11], -1.21; in assay [13], -0.161; in assay [14], -0.311. The composite z-score is -0.0933 in assay [15]; -0.105 in [16]; 0.0639 in [17]; 0.0119 in [18]; 0.459 in assay [19]; 2.39 in [20]. Also, the results for the z-score in assay [4] and in assay [12] were -0.168 (inactive) and 0.0733, respectively.
For the compound `CCOC(=O)C[C@H]1[C@H](OC(=O)c2ccccc2-c2ccccc2)[C@@H](NC(=O)CC(C)C)c2cc(OCCCO)ccc2N1C(=O)c1ccccc1`, the composite z-score in [1] is 0.461; in assay [2] it was -0.28; in [3] it was -0.56; in assay [5], 0.625; in assay [6] it was 0.211; in assay [7], 0.405. The composite z-score in assay [8] was 1.26; in assay [9] it was 0.523; in assay [10] it was -0.105; in assay [11], 0.0819; in assay [13], 0.466; in [14], -0.0923. The composite z-score in assay [15] is -0.497; in [16], -0.124; in assay [17] it was -0.289; in assay [18], -0.189; in assay [19], 0.222; in [20] it was 0.23. Besides, the z-score in [4] was -0.739 (inactive); in [12], -0.783.
For the compound `CCCC=C(CCC)[C@@H](NC(=O)c1ccc(C(=O)OC)cc1)c1ccc(C(=O)OC)cc1`, the composite z-score was -0.427 in assay [1]; 0.816 in [2]; 0.48 in assay [3]; -0.363 in assay [5]; -0.197 in assay [6]; -0.195 in assay [7]. Also, the composite z-score in assay [8] was -0.0762; in assay [9], -0.158; in [10], 0.804; in [11] it was 0.981; in assay [13], -0.634; in assay [14], 1.48. Moreover, the composite z-score in [15] was 1.06; in assay [16], 0.313; in assay [17] it was 1.45; in assay [18], -0.316; in assay [19], 0.253; in assay [20], -0.037. The z-score was -1.32 (inactive) in [4] and -0.682 in [12].
Regarding `CC(C)(C)OC(=O)CC[C@]1(C(=O)N2CCOCC2)COC(c2ccc(OCCCO)cc2)=N1`, the composite z-score in assay [1] was 1.45; in [2], 0.37; in [3] it was 0.668; in assay [5], 0.164; in [6] it was -0.668; in assay [7], 0.727. The composite z-score in assay [8] is -0.87; in assay [9], -1.34; in [10] it was 0.309; in assay [11], 1.3; in assay [13] it was -0.325; in assay [14], 0.922. Moreover, the composite z-score in assay [15] was 1.03; in assay [16], -0.124; in [17], 0.184; in assay [18] it was -0.283; in assay [19] it was 1.13; in assay [20], -0.31. The z-score in assay [4] is -0.713 (inactive); in assay [12], 0.266.
In the case of `C=C[C@H](C)[C@@H](OC(=O)Nc1ccc(SC)cc1)c1ccc(OCCO)cc1`, the composite z-score in assay [1] was 1.11; in [2], -0.189; in assay [3] it was 0.529; in assay [5], 1.02; in assay [6] it was 0.321; in assay [7] it was -0.359. The composite z-score is 0.379 in assay [8]; -0.395 in assay [9]; 0.246 in assay [10]; 1.3 in assay [11]; -0.396 in assay [13]; 0.19 in assay [14]. Moreover, the composite z-score in [15] was 0.601; in assay [16] it was -0.0792; in assay [17], -0.0643; in assay [18] it was 0.958; in assay [19], 0.248; in assay [20], 0.438. For the same compound, the z-score is -1.36 (inactive) in [4] and -0.931 in [12].
